Values joined by “and” are separate entries in the source; they are usually repeats but may differ in a detail not shown here. Equal values may be shown once. Records with an inconclusive call do not appear. Active and inactive are the calls of the source. Calls come from the whole dose curve; as a rule, active = well fitted curve in the direction sought with a large enough effect; inconclusive = small, poorly fitted or top-dose-only effect, or another doubt; inactive = no such curve, though single readings can be large; an effect the other way counts as inactive or inconclusive.
How the values were obtained:
[1] = qHTS assay for measurement of the activity of small molecule inhibitors on Zika virus induced Caspase-3 activity in human iPSC derived neural progenitor cells (hNPCs) (AID 1224857); note: % of control where 0% means no effect; nearly all actives have a fitted effect of over 65% in size
How it was run: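 Values are percent inhibition of virus-induced caspase-3/7 signal, scaled between uninfected cells and ZIKV-infected cells. Infection used 2 FFU/cell for 6 h after 1 h compound exposure.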

[2] = qHTS assay for measurement of the activity of small molecule inhibitors on Zika virus induced Caspase-3 activity in human astrocytoma cells (AID 1224859);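 note: plate controls were ZIKV-infected untreated cells for no effect and uninfected cells for full effect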
How it was run: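 Compound added 1 h pre-infection; ZIKV 2 FFU/cell on SNB-19 cells, 6 h, 37 C/5% CO2. Caspase-Glo 3/7 luminescence; values as % inhibition of ZIKV-induced caspase activity.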

[3] = qHTS assay to identify small molecule inhibitors of chordoma cells - UCH-1 (AID 1259355); note: % is set by controls: 0 for no effect and ±100 for the full control effect; nearly all actives have a fitted effect of over 55% in size
How it was run: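 A 48hr growth-inhibition format: each drug tested at 15 concentrations together with added auranofin, camptothecin, doxorubicin, rubitecan and topotecan, with cell viability quantified as CellTiter-Glo luminescence.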

[4] = qHTS assay to identify small molecule inhibitors of chordoma cells - UCH-2 (AID 1259356); note: % is set by controls: 0 for no effect and ±100 for the full control effect
[5] = qHTS Assay for Identifying Gametocytocidal Compounds (AID 743244);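 note: % is set by controls: 0 for no effect and ±100 for the full control effect; actives lower the fluorescent signal which means gametocytes are killed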; conditions: P. falciparum 3D7 stage III-V gametocytes, alamarBlue, 72 h; max response: stronger effect = lower value
How it was run: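 Stage III–V gametocytes of P. falciparum 3D7 were seeded at 20,000 cells/well onto pre-dispensed compounds. After 72 h, 37 °C, 5% CO2, alamarBlue was added for another 24 h.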

[6] = P-glycoprotein substrates identified in KB-3-1 adenocarcinoma cell line, qHTS therapeutic library screen (AID 1346986); conditions: KB-3-1 parental cells viability, CellTiter-Glo, 72 h; at 44.5 µM (top of the series) unless noted; note: nearly all actives have a fitted effect of over 60% in size
How it was run: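 Using luminescence to quantify ATP, parental and P-gp-overexpressing KB cells were compared after 72 h compound titration. KB-8-5-11 was also run with the P-gp inhibitor tariquidar.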

[7] = qHTS assay for cell viability of HEK293 cells (AID 743288); conditions: ATP luminescence (CellTiter-Glo), 18 h, stronger effect = lower value; note: % is set by controls: 0 for no effect and ±100 for the full control effect; nearly all actives have a fitted effect of over 50% in size
How it was run: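 HEK293, 18 h, 37 C, ATP luminescence. Cells at 2,000/well were allowed at least 5 h to settle before dosing; CellTiter-Glo developed 30 min at RT.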

[8] = qHTS assay for cell viability of the p53RE-bla HCT-116 cell line (AID 743292); note: % is set by controls: 0 for no effect and ±100 for the full control effect; nearly all actives have a fitted effect of over 55% in size
How it was run: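 ATP-based luminescent viability (CellTiter-Glo, 30 min RT) after 16 h compound treatment at 37 C of p53RE-bla HCT-116 cells, seeded at 4,000 cells/well and rested 5 h before dosing.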

CC[C@H]1CN2CCc3cc(OC)c(OC)cc3[C@@H]2C[C@@H]1C[C@H]1NCCc2cc(OC)c(OC)cc21
inactive: outcome [1] | outcome [2]

CC(C)(C)C(=O)C(Oc1ccc(Cl)cc1)n1ccnc1 (stereo unspecified)
inactive: outcome [1] | outcome [2] | Potency [3] | outcome [4]

CN1CCC[C@@H]1Cc1c[nH]c2ccc(CCS(=O)(=O)c3ccccc3)cc12
inactive: max response [5] -0.49% | outcome [1] | outcome [2] | Potency [3] | outcome [4] | outcome [6]

OCC(CO)N[C@H]1C[C@](O)(CO)[C@@H](O)[C@H](O)[C@H]1O
inactive: max response [5] 7.19% | outcome [1] | outcome [2] | Potency [3] | outcome [4]

C[C@@H]1CC[C@@]2(OC1)O[C@H]1C[C@H]3[C@@H]4CC[C@H]5C[C@@H](O)CC[C@]5(C)[C@H]4CC(=O)[C@]3(C)[C@H]1[C@@H]2C
inactive: max response [5] -9.03% | activity change, negative = inhibition [1] 4.72% [at 4.53 µM] | activity change, negative = inhibition [2] -4.08% [at 4.53 µM] | Potency [3] | outcome [4]

COc1ccc(Cl)cc1C(=O)NCCc1ccc(S(=O)(=O)NC(=O)NC2CCCCC2)cc1
inactive: max response [5] 54% and 5.04% | max response [7] -4.82% | Potency [8] | outcome [1] | outcome [2] | Potency [3] | outcome [4] | outcome [6]

C[C@@H]1CN(c2c(F)c(F)c3c(=O)c(C(=O)O)cn(C4CC4)c3c2F)C[C@H](C)N1
inactive: max response [5] 12.6% | outcome [1] | outcome [2] | Potency [3] | outcome [4] | outcome [6] inactive [at 9.29 µM]

CC(=O)CCC(=O)O
inactive: max response [5] 13.5% | outcome [1] | outcome [2] | Potency [3] | outcome [4]

CCn1cc(C(=O)O)c(=O)c2cnc(N3CCNCC3)nc21
inactive: max response [5] 12.2% | outcome [1] | outcome [2] | Potency [3] | outcome [4]

Cn1c(=O)c2c(ncn2CC2OCCO2)n(C)c1=O
inactive: max response [5] 2.6% | outcome [1] | outcome [2] | Potency [3] | outcome [4]

CNCC(O)c1ccc(O)c(O)c1 (stereo unspecified)
inactive: outcome [1] | outcome [2]

Nc1ccc(S(=O)(=O)Nc2ccc(Cl)nn2)cc1
inactive: max response [5] 13.8% and 15.1% | outcome [1] | outcome [2] | Potency [3] | outcome [4]

O=c1[nH]cnc2c1ncn2[C@@H]1O[C@H](CO)[C@@H](O)[C@H]1O
inactive: max response [5] 5.28% | outcome [1] | outcome [2] | Potency [3] | outcome [4] | outcome [6]

Cc1ccc(C(C)C)cc2c(C)ccc1-2
inactive: max response [5] 3.45% | outcome [1] | outcome [2] | Potency [3] | outcome [4]

COc1ccc(S(=O)(=O)Nc2nnc(CC(C)C)s2)cc1
inactive: max response [5] 7.52% and 10.3% | outcome [1] | outcome [2] | Potency [3] | outcome [4]

CCOc1ccc2ccccc2c1C(=O)N[C@@H]1C(=O)N2[C@@H]1SC(C)(C)[C@@H]2C(=O)O
inactive: max response [5] -1.05% | outcome [1] | outcome [2] | Potency [3] | outcome [4]

CO/N=C(\C(=O)N[C@@H]1C(=O)N2C(C(=O)O)=C(CSc3nc(=O)c(O)nn3C)CS[C@H]12)c1csc(N)n1
inactive: max response [5] -6.47% | outcome [1] | outcome [2] | Potency [3] | outcome [4]

COc1ccc2c(c1)C(=O)N(CCc1ccc(S(=O)(=O)NC(=O)NC3CCCCC3)cc1)C(=O)C2(C)C
inactive: max response [5] 22.2% | outcome [1] | outcome [2] | Potency [3] | outcome [4]

CC(COc1ccccc1)NC(C)C(O)c1ccc(O)cc1 (stereo unspecified)
inactive: max response [5] 25.2% | outcome [1] | outcome [2] | Potency [3] | outcome [4]

CC(C)(O)c1ccccc1CC[C@@H](SCC1(CC(=O)O)CC1)c1cccc(/C=C/c2ccc3ccc(Cl)cc3n2)c1
inactive: max response [5] -7.08% | outcome [1] | outcome [2] | Potency [3] | outcome [4]

NC(=O)NC(=O)Cc1ccccc1
inactive: max response [5] 3.39% | outcome [1] | outcome [2] | Potency [3] | outcome [4]

Cc1ncc(COP(=O)(O)O)c(C=O)c1O
inactive: max response [5] 5.05% | outcome [1] | outcome [2] | Potency [3] | outcome [4]

CCCCN(CCCC)CCCOC(=O)c1ccc(N)cc1
inactive: max response [5] 0.616% | outcome [1] | outcome [2] | Potency [3] | outcome [4]

O=c1cc[nH]c(=S)[nH]1
inactive: max response [5] 12.7% | outcome [1] | outcome [2] | Potency [3] | outcome [4]

CC(=O)c1ccc2c(c1)N(CCCN(C)C)c1ccccc1S2
inactive: max response [5] -10.5% | outcome [1] | outcome [2] | Potency [3] | outcome [4]

CN(C)CCN(Cc1ccccc1)c1ccccn1
inactive: max response [5] -8.07% | outcome [1] | outcome [2] | Potency [3] | outcome [4]

CN(N=O)C(=O)N[C@@H]1[C@@H](O)[C@H](O)[C@@H](CO)O[C@@H]1O
inactive: max response [5] 5.26% | outcome [1] | outcome [2] | Potency [3] | outcome [4]

C/C(=C(\CCOP(=O)(O)O)SC(=O)c1ccccc1)N(C=O)Cc1cnc(C)nc1N
inactive: max response [5] 7.95% | activity change, negative = inhibition [1] 4.2% [at 4.53 µM] | activity change, negative = inhibition [2] 26.7% [at 4.53 µM] | Potency [3] | outcome [4]

O=C1NC(=O)[C@@]2(CCOc3ccc(F)cc32)N1
inactive: max response [5] -2.96% | outcome [1] | outcome [2] | Potency [3] | outcome [4]

CCCn1cnc2c1c(=O)n(CCCCC(C)=O)c(=O)n2C
inactive: max response [5] -8.62% and 26.7% | outcome [1] | outcome [2] | Potency [3] | outcome [4]

c1ccc(CN(CC2=NCCN2)c2ccccc2)cc1
inactive: max response [5] -10.1% | outcome [1] | outcome [2] | Potency [3] | outcome [4]

COc1cc(C(=O)N2CCOCC2)cc(OC)c1OC
inactive: max response [5] -5.92% and 13.8% | outcome [1] | outcome [2] | Potency [3] | outcome [4]

CN(C)CCCO[C@@H]1[C@H]2OC(C)(C)O[C@H]2O[C@@H]1C(O)CO (stereo partly specified)
inactive: max response [5] -6.36% | outcome [1] | outcome [2] | activity, negative = inhibition [3] -7.27% [at 1.88 µM] | outcome [4]

CCC(=O)Nc1ccc(O)cc1
inactive: max response [5] 7.2% | outcome [1] | outcome [2] | Potency [3] | outcome [4]

O=C(O)[C@H](O)c1ccccc1
inactive: max response [5] 17.9% | outcome [1] | outcome [2] | Potency [3] | outcome [4]

Nc1ccc(S(=O)(=O)NC(=O)c2ccccc2)cc1
inactive: max response [5] 7.19% | outcome [1] | outcome [2] | Potency [3] | outcome [4]

NC1CCN(c2cccc(Cl)n2)CC1
inactive: max response [5] 1.41% and 17.3% | outcome [1] | outcome [2] | Potency [3] | outcome [4]

CN1[C@@H]2CC(OC(=O)[C@H](CO)c3ccccc3)C[C@H]1[C@@H]1O[C@@H]12 (stereo partly specified)
inactive: max response [5] 9.71% and 1.92% | outcome [1] | outcome [2] | Potency [3] | outcome [4]

O=C1OC(OC(=O)c2cccnc2Nc2cccc(C(F)(F)F)c2)c2ccccc21 (stereo unspecified)
inactive: max response [5] 9.12% | outcome [1] | outcome [2] | Potency [3] | outcome [4]

CCCCc1ncc(/C=C(\Cc2cccs2)C(=O)O)n1Cc1ccc(C(=O)O)cc1
inactive: max response [5] -3.3% | outcome [1] | outcome [2] | Potency [3] | outcome [4]

NC(=O)NNc1ccccc1
inactive: max response [5] 5.12% and -3.42% | outcome [1] | outcome [2] | Potency [3] | outcome [4]

CS(=O)(=O)c1ccc([C@@H](O)[C@@H](CF)NC(=O)C(Cl)Cl)cc1
inactive: max response [5] 23.9% | outcome [1] | outcome [2] | Potency [3] | outcome [4]

CC(=O)Oc1c(C)c(C)c2c(c1C)CC[C@@](C)(CCC[C@H](C)CCC[C@H](C)CCCC(C)C)O2
inactive: max response [5] -2.38% and 13.2% and -6.36% | outcome [1] | outcome [2] | Potency [3] | outcome [4]

CC1(C)OC(=O)NC1=O
inactive: max response [5] 2.42% | outcome [1] | outcome [2] | Potency [3] | outcome [4]

C[C@@H](O)[C@H](N)C(=O)O
inactive: max response [5] 6.39% | outcome [1] | outcome [2] | Potency [3] | outcome [4]

O=C(O)COc1nn(Cc2ccccc2)c2ccccc12
inactive: max response [5] 49.6% | outcome [1] | outcome [2] | Potency [3] | outcome [4]

Cc1cccc(C)c1NC(=O)CN(CC(=O)O)CC(=O)O
inactive: max response [5] -6.34% | outcome [1] | outcome [2] | Potency [3] | outcome [4]

N[C@@H](CSCCCO)C(=O)O
inactive: max response [5] -2.32% | outcome [1] | outcome [2] | Potency [3] | outcome [4]

CCOC(=O)[C@H](CCc1ccccc1)N[C@@H](C)C(=O)N1C(=O)N(C)C[C@H]1C(=O)O
inactive: max response [5] 6.96% | outcome [1] | outcome [2] | outcome [4]

CC1(C)[C@@H]2CC[C@@]1(C)C(=O)C2
inactive: max response [5] -6.95% | max response [7] -3.96% | Potency [8] | outcome [1] | outcome [2] | Potency [3] | outcome [4]

Cc1cccc(Nc2cc(Cl)nc(SCC(=O)O)n2)c1C
inactive: max response [5] -1.09% | max response [7] -9.34% | Potency [8] | outcome [1] | outcome [2] | Potency [3] | outcome [4]

Cc1cc2nc3c(=O)[nH]c(=O)nc-3n(C[C@H](O)[C@H](O)[C@H](O)CO)c2cc1C
inactive: max response [5] 33.2% and 6.89% | max response [7] -6.02% | Potency [8] | outcome [1] | outcome [2] | Potency [3] | outcome [4]

CCCCC(CC)COC(=O)c1ccccc1O (stereo unspecified)
inactive: max response [5] 10.2% | max response [7] -7.63% | Potency [8] | outcome [1] | outcome [2] | Potency [3] | outcome [4]

N[C@H]1C(O)O[C@H](CO)[C@@H](O)[C@@H]1O (stereo partly specified)
inactive: max response [5] -9.09% | outcome [1] | outcome [2] | Potency [3] | outcome [4]

CCC(=O)c1ccc(O)cc1
inactive: max response [5] -0.113% | outcome [1] | outcome [2] | outcome [4]

[Cl][In]([Cl])[Cl]
inactive: max response [5] -7.04% and -5.36% | max response [7] 7.88% | Potency [8] | outcome [1] | outcome [2] | Potency [3] | outcome [4]

NS(=O)(=O)c1cc2c(cc1C(F)(F)F)NC(Cc1ccccc1)NS2(=O)=O (stereo unspecified)
inactive: max response [5] 5.19% | outcome [1] | outcome [2] | outcome [4]

— PubChem BioAssay (NCATS)
